Assay outcomes from PubChem.
A selection: hits, their analogues and other compounds. The true share with any hit is near 7%.
BAZ2B inh: qHTS Assay for Inhibitors of BAZ2B. Bromodomain adjacent to zinc finger domain protein 2B (Homo sapiens), Q9UIF8. AlphaScreen BAZ2B-H3K14Ac peptide displacement. Potency, µM (highest dose often 114 µM), inactives show at the top dose activity change, negative = inhibition, hits mostly inhibitors. actives 4.4% (n = 360,000). AID 504333, 2011; note: potency is the fitted concentration of half-maximal effect; % is set by controls: 0 for no effect and ±100 for the full control effect; nearly all actives have a fitted effect of over 60% in size
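Compounds, titrated to a top concentration of 110 uM, were incubated 30 min at room temperature with preformed BAZ2B/acetyl-K14 H3 peptide complex (50 nM each). Proximity signal was measured by AlphaScreen after 20 min with beads.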
KAT2A inh: qHTS Assay for Inhibitors of GCN5L2; Histone acetyltransferase KAT2A (Homo sapiens), Q92830; GCN5L2 HAT assay, ThioGlo1 CoA-SH fluorescence; Potency, µM (series often up to 58.9 µM), without a hit: at the highest dose activity change, negative = inhibition, most hits filed as inhibitors; actives 0.21% (n = 390,000); AID 504327, 2011; note: potency is the fitted concentration of half-maximal effect; % is set by controls: 0 for no effect and ±100 for the full control effect
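Preincubate 20nM GCN5L2 with compound 15 min, RT → add 50uM ThioGlo1 + 75uM H3(1-25) + 70uM acetyl-CoA → read fluorescence 0 and 20 min. Primary qHTS; fluorescent artifacts likely.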
PI5P4Ka inh: qHTS for Inhibitors of phosphatidylinositol 5-phosphate 4-kinase (PI5P4K). max response, %. PI5P4Kalpha enzyme, ADP-Glo luminescence, 60 min; hits give low values. Phosphatidylinositol 5-phosphate 4-kinase type-2 alpha (Homo sapiens), P48426. actives 1.2% (n = 330,000); active = max response of -50% or lower; inconclusive = between -30% and -50%; inactive = -30% or higher; note: value at the top dose of about 77 µM; % is set by controls: 0 for no effect and ±100 for the full control effect
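Luminescence from ADP-Glo served as readout of PI5P4Kalpha activity in a qHTS format. Reaction: enzyme, substrate, compound, ATP at 5 microM final, 60 min at RT.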
HP1b chromo inh: HTS for Inhibitors of HP1-beta Chromodomain Interactions with Methylated Histone Tails; Potency, µM (series often up to 114 µM), inactives show at the highest dose activity change, negative = inhibition, hits mostly inhibitors; AlphaScreen HP1-beta / biotin-H3K9me3 peptide binding; actives 0.56% (n = 390,000); Chromobox protein homolog 1 (Homo sapiens), P83916; note: potency is the fitted concentration of half-maximal effect; nearly all actives have a fitted effect of over 70% in size
Target sequence (P83916 whole entry, looked up): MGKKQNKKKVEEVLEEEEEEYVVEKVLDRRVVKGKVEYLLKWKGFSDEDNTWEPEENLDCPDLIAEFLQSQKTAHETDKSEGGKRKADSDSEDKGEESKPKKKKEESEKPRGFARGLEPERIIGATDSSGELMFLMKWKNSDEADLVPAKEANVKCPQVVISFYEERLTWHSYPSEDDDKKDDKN
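HP1-beta protein (50 nM final) preincubated 30 min at room temperature with biotinylated H3(1-18)K9me3 peptide (50 nM) in PBS pH 7.4, 0.01% Tween-20, then compound added for 30 min. AlphaScreen streptavidin donor/nickel chelate acceptor beads (10 ug/mL final), 30 min dark, luminescence read.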
PLK1 PBD inh: qHTS for Inhibitors of PLK1-PDB (polo-like kinase 1 - polo-box domain): Primary Screen | Serine/threonine-protein kinase PLK1 (Homo sapiens), P53350 | Potency, µM, inactives show max response, negative = inhibition, hits mostly inhibitors | Plk1 PBD binding of FITC phosphopeptide, fluorescence polarization | AID 720504, 2013 | actives 2.8% (n = 360,000); note: potency is the fitted concentration of half-maximal effect; series mostly up to about 57 µM; % is set by controls: 0 for no effect and ±100 for the full control effect; nearly all actives have a fitted effect of over 65% in size
JMJD2A Tudor: qHTS Assay for Inhibitors of JMJD2A-Tudor Domain; AlphaScreen JMJD2A-Tudor / H3K4me3 peptide binding; actives 4.4% (n = 390,000); Potency, µM (top dose mostly 114 µM), for inactives: top-dose activity change, negative = inhibition, most hits filed as inhibitors; note: potency is the fitted concentration of half-maximal effect; % is set by controls: 0 for no effect and ±100 for the full control effect; nearly all actives have a fitted effect of over 50% in size
* hit, by the source's call; u = inconclusive; x = no result shown; ! = not active in a repeat; [ ] = remark or other dose. Unless noted, calls come from the whole dose curve; as a rule, active = well fitted curve in the direction sought with a large enough effect; inconclusive = small, poorly fitted or top-dose-only effect, or another doubt; inactive = no such curve, though single readings can be large; an effect the other way counts as inactive or inconclusive.

SMILES	BAZ2B inh	KAT2A inh	PI5P4Ka inh	HP1b chromo inh	PLK1 PBD inh	JMJD2A Tudor
COc1ccc(-c2nc3ccc(Cl)cc3c(=O)n2Cc2ccccc2)cc1COc1ccc(NC(C)=O)cc1	x	x	x	x	x	-14.3%
COc1ccc(NC(=S)NC(NC(=O)c2cccc(Cl)c2)C(Cl)(Cl)Cl)c([N+](=O)[O-])c1 (stereo unspecified)	u	-15.1%	x	u	-5.3%	22.4µM*
CC(=O)N1CCc2cc(N=NC3=C(O)CC(C)(C)CC3=O)ccc21	u	-10.1%	0.0	46.7%	12.1%	-23.2%
CCOC(=O)c1cc([N+](=O)[O-])c([N+](=O)[O-])cc1NC(C)=O	-35.9%	-4.1%	0.5	16.1%	8.44µM*	-5.2%
CCNc1ncc2nc(-c3cccs3)c(=O)n(CCC#N)c2n1	x	7.08µM*	x	x	x	x
COC(=O)c1ccc(C2=NOC(C)(c3nnc(Cc4ccccc4)o3)C2)cc1 (stereo unspecified)	8.2%	-7.9%	-4.3	6.0%	-14.6%	-12.5%
COc1cccc(/C=C2/SC(=S)N(CCC(=O)N3CCOCC3)C2=O)c1	0.8%	-1.6%	-6.6	-5.1%	29.9µM*	56.2µM*
CN(CCC#N)C(=O)CC1(Cc2ccccc2)CCOC(C)(C)C1 (stereo unspecified)	-11.1%	-2.4%	1.8	28.6%	-21.6%	-16.2%[11.4 µM]
COc1ccc(C(=O)n2cnc(N)n2)cc1	9.9%	2.24µM*	-13.8	-5.7%	u	-14.2%[57.1 µM]
O=C(NC1CC(=O)N(c2ccc(F)cc2)C1)C(c1ccccc1)c1ccccc1 (stereo unspecified)	2.1%	-5.6%	x	53.8%	x	-9.7%
O=C(CN1C(=O)c2ccccc2S1(=O)=O)Nc1ncc([N+](=O)[O-])s1	u	-13.4%	u	-23.3%	18.9µM*	3.55µM*
CC(C)c1ccccc1OCCCCN1CCCCC1	x	x	-0.8	36.0%	-2.5%	-4.0%
O=C(Nc1nnc(-c2ccccc2)o1)C1CCCN1S(=O)(=O)c1cccs1 (stereo unspecified)	50.1µM*	0.5%	-3.0	62.5%	5.6%	u
COc1ccc(N2C(=O)c3ccccc3S2(=O)=O)cc1	-18.8%	14.3%	5.9	71.9%	-14.9%	-0.7%
CCCCc1c(-c2ccccc2)ncn1CCc1ccccc1OC	x	x	2.3	x	2.9%	x
CCCCn1c(SCC(=O)c2ccc(OC)cc2OC)nc2cc(S(N)(=O)=O)ccc21	-34.1%	-15.8%	-54.5*	29.0%	-11.9%	-18.2%
CCC1(C)Cc2c(C#N)c(N)sc(=S)c2CO1 (stereo unspecified)	u	-14.2%	-4.8	u	-20.5%	u
COc1ccc(OC)c(NC(=O)COCc2cc(-c3ccco3)on2)c1	-22.8%	-2.8%	x	-9.1%	x	-8.3%
Cc1[nH]n(-c2ccccc2)c(=O)c1CCO	1.6%	-23.2%	7.4	35.8%	-14.0%	4.2%
COC(=O)C1=C(C)N(C(C)C)C(=O)C1(NC(=O)c1ccccc1OC)C(F)(F)F (stereo unspecified)	-15.9%	-8.3%	x	38.8%	x	4.5%
N#Cc1ccc(-n2nccc2-c2cnc3n(c2=O)CCS3)cc1	8.4%	-0.6%	-15.1	-11.1%	26.7µM*	50.1µM*
CCOc1ccc(C2/C(=C(\O)c3c(C)[nH]c(C(=O)OC)c3C)C(=O)C(=O)N2CCN(C)C)cc1 (stereo unspecified)	-0.3%	-11.8%	x	3.9%	u	35.5µM*
COCCn1c(=S)[nH]c2ncccc2c1=O	-23.1%	-8.6%	-4.5	15.7%	1.9%	14.1µM*
